# Hit rate of the full screen: of about 52,000 compounds, about 4,300 (8.3%) were called active. No stated cut-off is given here; in the data, active means survival mostly below about 52% (no sharp cut-off); inactive means mostly above about 56%. The full list was thinned out, with actives kept by preference.
# Test system: DeltatarO mutant
# Assay: S. aureus survival, RN4220 and DeltatarO strains – OD600, teichoic acid synthesis inhibitors, primary screen (AID 463173)
# Settings: S. aureus RN4220 wild type/DeltatarO growth, OD600, 18 h, active compounds read low, screened at 18.75 µg/mL (by protocol)
row,SMILES,survival
1,CCc1ccc(OCC2c3cc(OC)c(OC)cc3CCN2C(=O)COc2ccccc2)cc1 (stereo unspecified),91% (inactive)
2,CC(=O)N(Cc1cccnc1)c1nc2c(C)c(C)ccc2s1,72% (inactive)
3,CCc1nn2c(-c3ccco3)ccnc2c1-c1ccc(F)cc1,81% (inactive)
4,Cc1cccc(C(=O)NCC(=O)OCc2cc(=O)n3nc(CC(C)C)sc3n2)c1,105% (inactive)
5,O=C(Nc1cccc2cccnc12)c1ccc(-c2cccc(Cl)c2)o1,3% (active)
6,Cc1nc2sc(C(=O)Nc3ccc(F)cc3)c(N)c2c(-c2ccc(Br)cc2)c1C(=O)Nc1ccc(Cl)cc1,80% (inactive)
7,Cc1ccc(-n2ncc3c(NC4CCCCCC4)ncnc32)cc1Cl,66% (inactive)
8,O=C(Nc1ccc(S(=O)(=O)N2CCCCC2)cc1)C(F)(F)F,58% (active)
9,O=C(COc1ccccc1F)Nc1ccc2oc(-c3cccc(Cl)c3)nc2c1,102% (inactive)
10,Cc1cn2c(=O)c(S(=O)(=O)NCc3ccc(F)cc3)c(C)nc2s1,88% (inactive)
11,Cc1cc(C)c(-c2n[nH]c3c2C(c2ccccc2F)N(Cc2ccco2)C3=O)c(O)c1 (stereo unspecified),2% (active)
12,CCOc1cccc2sc(N(Cc3cccnc3)C(C)=O)nc12,89% (inactive)
13,CCCCn1c(C)nc2ccccc21,104% (inactive)
14,COc1ccc(NC(=O)c2nn(C)c3c2CS(=O)(=O)c2ccccc2-3)cc1Cl,56% (active)
15,COc1ccc(-n2c(C)nnc2SCc2nc(-c3ccc(OC)c(OC)c3)no2)cc1,71% (inactive)
16,Cn1ccc2cc(S(=O)(=O)N3CCC(C(=O)NCCc4ccccc4)CC3)ccc21,89% (inactive)
17,Cc1ccc(C)c(N2CCN(S(=O)(=O)c3ccc4[nH]c5c(c4c3)CCCC5)CC2)c1,-2% (active)
18,COc1ccc(N2CCN(CC(O)COc3ccc(C(C)C)c(C)c3)CC2)cc1 (stereo unspecified),66% (inactive)
19,CCCCCn1c(NCc2ccc(OC)cc2)nc2ccccc21,33% (active)

row,SMILES,survival
1,COC(=O)c1sc(N)c(C#N)c1C,74% (inactive)
2,O=C(Nc1ccc(Cl)c(Cl)c1)c1cc(S(=O)(=O)N2CCN(c3cccc(Cl)c3)CC2)ccc1F,68% (inactive)
3,COc1cc(/C=C(\C#N)c2nc3ccccc3[nH]2)ccc1OCc1ccccc1F,50% (inactive)
4,O=C(NCCc1ccc(Cl)cc1)c1ccc(CS(=O)(=O)Cc2ccc(F)cc2)o1,92% (inactive)
5,CCNC(=O)C1CCCN(c2nn3cc(-c4ccc(C)cc4)nc3s2)C1 (stereo unspecified),74% (inactive)
6,Cc1cc(=O)n2c(C(=O)Nc3ccc(Br)cc3)c(C(=O)Nc3ccccc3)sc2n1,62% (inactive)
7,CCOC(=O)c1c(C)oc2nc(C)nc(N3CCN(c4ccccc4)CC3)c12,83% (inactive)
8,Cc1cccc(OC(=O)c2cc(-c3ccc4c(c3)OCCO4)on2)c1C,-1% (active)
9,Cc1ccc(CSc2nc3cc(C(=O)NC4CCCC4)ccc3c(=O)n2Cc2ccccc2)cc1,57% (inactive)
10,CC(=O)N1CCc2cc(Br)cc(S(=O)(=O)N3CCN(c4cccc(C)c4)C(C)C3)c21 (stereo unspecified),74% (inactive)
11,COc1ccccc1CNC(=O)C1CCN(c2nc3ccc(C)cc3[nH]2)CC1,100% (inactive)
12,Cc1ccc(CNC(=O)C2CCCN(c3nc4c(C)cc(C)cc4s3)C2)cc1 (stereo unspecified),94% (inactive)
13,COc1ccccc1-c1cc(C(=O)Nc2cc(Cl)ccc2O)no1,52% (inactive)
14,CCOc1ccc(Cn2nnc(C(=O)Nc3ccc(Cl)cc3)c2N)cc1,88% (inactive)
15,CCOc1ccc(CCNC(=O)c2ccc(CSCc3ccccc3C)o2)cc1OCC,112% (inactive)
16,Cc1nn2c(-c3ccccc3)cc(-c3ccccc3)nc2c1-c1ccc(Cl)cc1,78% (inactive)
17,Cc1ccc2c(c1)c(N1CCCC1=O)c(C(=O)Nc1ccc(F)cc1F)n2C,71% (inactive)
18,CC1CCC(=O)C(C2(O)C(=O)Nc3ccccc32)C1 (stereo unspecified),93% (inactive)
19,CCNC(=O)C1CN(S(=O)(=O)c2ccccc2)CCN1S(=O)(=O)c1ccccc1 (stereo unspecified),75% (inactive)

row,SMILES,survival
1,CC(C)=CC(=O)Nc1nnc(Cc2ccccc2)s1,55% (inactive)
2,O=C(CSc1nc2cc(C(=O)NC3CCCC3)ccc2c(=O)n1CC1CCCO1)c1ccc(F)cc1 (stereo unspecified),96% (inactive)
3,COc1ccc(NC(=O)CCn2nc(-c3ccccc3OC)c3c(C)cc(C)nc32)cc1,70% (inactive)
4,Cc1ccc(Nc2cc(C(=O)NC3CCCC3)c3ccccc3n2)c(C)c1,77% (inactive)
5,CCOc1ccc(CCNC(c2cccc(Cl)c2)c2nnc(-c3ccccc3)o2)cc1OCC (stereo unspecified),95% (inactive)
6,CCN1c2ccccc2-c2nc(SCC(=O)Nc3cc(OC)cc(OC)c3)ncc2S1(=O)=O,37% (active)
7,N=c1n(CC(N)=O)c2ccccc2n1Cc1ccccc1Cl,99% (inactive)
8,Cc1ccc(S(=O)(=O)c2nc(-c3ccccc3)oc2N2CCCCCC2)cc1,22% (active)
9,CCC(=O)Nc1sc2c(c1C(=O)Nc1ccc(Br)cc1)CCCCC2,135% (inactive)
10,CCOc1ccccc1NC(=O)c1sc(-n2nc(C)c(CCC(C)C)c2C)nc1C,69% (inactive)
11,O=C(CSc1oc(-c2ccco2)nc1S(=O)(=O)c1ccc(Cl)cc1)c1ccccc1,125% (inactive)
12,COc1cccc(CNC(=O)CN(c2ccc(C(C)C)cc2)S(=O)(=O)c2c(C)n[nH]c2C)c1,56% (inactive)
13,Cc1ccc(S(=O)(=O)c2nc(-c3cccs3)oc2SCc2ccc(F)cc2)cc1,62% (inactive)
14,COc1ccc2sc(N)nc2c1,93% (inactive)
15,COc1cc(/C=C(\C#N)C(=O)NCC2CCCO2)ccc1O (stereo unspecified),83% (inactive)
16,CCOC(=O)c1ccc(OCC2c3cc(OC)c(OC)cc3CCN2C(=O)Cc2ccc(F)cc2)cc1 (stereo unspecified),68% (inactive)
17,Cc1ccc2oc(=O)n(CCNC(=O)Nc3ccc(Cl)cc3)c2c1,72% (inactive)
18,CCc1ccc(NC(=O)CCCc2nc(-c3ccco3)no2)cc1,81% (inactive)

# Reference: PubChem BioAssay AID463173 (ICCB-Longwood Screening Facility, Harvard Medical School, 2010)
